Only a selection was taken, and hits are over-represented in it overall.
VACV Venus inh – inhibitors of vaccinia virus (Venus reporter) | Vaccinia virus Venus reporter expression, fluorescence | Potency, µM (doses to about 36.5 µM), without a hit: top-dose activity change, negative = inhibition, usual class: inhibitors | 330,000 compounds, 0.46% hits; calls by dose curve; tested in A549 cells; also: potency is read from the fitted curve at half-maximal effect; % is scaled to controls: 0 for no effect and ±100 for the full control effect; nearly all actives have a fitted effect of over 30% in size
Cycloheximide cs – counter-screen for Shiga toxin inhibitors: cycloheximide protein synthesis inhibition; cell reporter, cycloheximide protein synthesis inhibition counterscreen; max response, %; 300,000 compounds, 12% hits; in the data active = max response mostly above about 13%, no sharp cut-off; inactive = mostly below about 14%; also: read at 38.3 µM for the half of the compounds with a filed dose; 0% is about no effect
Shiga toxin inh – Shiga toxin inhibition. Vero cells, Shiga toxin protein synthesis inhibition reporter. inhibition, % at 38.7 µM. 290,000 compounds, 9.2% hits; in the data active = inhibition mostly above about 28%, no sharp cut-off; inactive = mostly below about 43%; also: 0% is about no effect
MARV entry inh – Marburg virus entry inhibition | Marburg virus pseudotyped entry inhibition, cell reporter | Potency, µM (titrated, usually from 37.8 µM), without a hit: at the top dose activity change, negative = inhibition, usual class: inhibitors | 300,000 compounds, 1.8% hits | AID 540276; calls by dose curve; tested in HEK293 cells; also: potency is read from the fitted curve at half-maximal effect; % is scaled to controls: 0 for no effect and ±100 for the full control effect
LASV entry inh – blocks Lassa virus binding to or entry into cells | Lassa virus pseudotype entry inhibition, cell reporter | Potency, µM (doses to about 37.9 µM), for the others: at the highest dose activity change, negative = inhibition, most hits filed as inhibitors | 300,000 compounds, 1.2% hits; calls by dose curve; tested in HEK293 cells; also: potency is read from the fitted curve at half-maximal effect; % is scaled to controls: 0 for no effect and ±100 for the full control effect; nearly all actives have a fitted effect of over 50% in size
Vaccinia mCherry – vaccinia inhibition (mCherry reporter); Vaccinia virus mCherry reporter infection, fluorescence; Potency, µM (top dose mostly 36.5 µM), inactives show at the top dose activity change, negative = inhibition, hits mostly inhibitors; 310,000 compounds, 0.63% hits; AID 720579; calls by dose curve; tested in A549 cells; also: potency is read from the fitted curve at half-maximal effect; % is scaled to controls: 0 for no effect and ±100 for the full control effect; nearly all actives have a fitted effect of over 35% in size
* = called active by the depositor; i = inactive; ? = inconclusive; nt = not tested or not shown; [ ] = another dose, or the depositor's remark.

SMILES	VACV Venus inh	Cycloheximide cs	Shiga toxin inh	MARV entry inh	LASV entry inh	Vaccinia mCherry
c1ccn2c(SCc3ccc4c(c3)OCCO4)nnc2c1	-7%	51*	98*	nt	nt	-13%
CNc1nc(-c2ccc3c(c2)CCN3C(=O)c2ccc(F)cc2)cs1	nt	45*	91*	nt	nt	nt
CC(CNC(=O)c1ccc2c(c1)nc1n2CCOC1)c1ccccc1 (stereo not drawn)	-5%[7.34 µM]	nt	nt	nt	?	-6%[7.34 µM]
O=[N+]([O-])c1ccc(Nc2ccccc2)c2nonc12	-25%	-2	-8	nt	nt	-29%
Cc1c(Cl)cccc1Nc1nc(NCCO)c2ccccc2n1	-24%	16*	45*	7.9µM*	?	-13%
COc1cccc(C2c3cc4c(cc3OC(N3CCOCC3)C2C)OCO4)c1O (stereo not drawn)	?	nt	nt	-11%	?	-14%
CCN(CC)C(=O)Oc1ccc2c(c1)O/C(=C\c1ccco1)C2=O	-6%	27*	49*	?	30%[46.1 µM]	-1%
Cc1ccc(NC(=O)CCc2nc3ccccc3c(=O)[nH]2)cc1S(=O)(=O)N1CCOCC1	-9%	nt	nt	0%[46.1 µM]	-20%	-4%
CCc1nn(CC(=O)N2CCN(c3cccc(C)c3C)CC2)c(=O)c2cc3sccc3n12	-4%	nt	nt	28%[46.1 µM]	nt	-15%
CCOC(=O)C1=C(N)OC2=C(C(=O)CCC2)C1c1ccc(C)s1 (stereo not drawn)	-4%	44*	80*	29%	29%	-8%
COc1ccc(N(C)S(=O)(=O)c2ccc(Cl)c(C(=O)NCCc3ccc(Cl)cc3)c2)cc1	-21%	6	20	?	?	-8%
Cc1cccc(NC(=S)NNC(=O)c2ccc(O)cc2O)c1C	-12%	20*	35*	?	5%[46.1 µM]	?
O=C(NCCc1c[nH]c2ccccc12)c1cnccn1	-13%	23	38*	?	-4%[46.1 µM]	i
CCNC(=O)C1CCN(c2nc3ccccc3nc2C(F)(F)F)CC1	-8%	nt	nt	nt	30%[46.1 µM]	-1%
CN(C)c1cccc(C(=O)OCC(=O)Nc2ccccc2Cl)c1	-5%	22	42*	?	-13%	-3%
O=C(Nc1ccccc1)N(O)c1ccc(Cl)cc1	-6%	49*	98*	?	30%	nt
Cc1cc(NCCOCCO)n2ncc(-c3ccc(Cl)cc3)c2n1	nt	23*	74*	?	-20%	nt
Cc1[nH]c(=O)[nH]c(=O)c1S(=O)(=O)Nc1ccc(F)cc1F	nt	8	18	nt	nt	nt
O=C(Nc1nc2ccccc2[nH]1)c1ccc(Cl)c(S(=O)(=O)N2CCCC2)c1	?	33*	71	?	?	-19%
S=C(c1ccc(OCc2ccccc2)cc1)N1CCCC1	nt	21*	39*	nt	nt	nt
COc1ccc(C2CC(c3ccccc3)=NN2c2ccccc2)c(C(=O)O)c1OC (stereo not drawn)	-2%	1	-4	-3%[46.1 µM]	3%	i
S=C(c1ccc(N2CCCC2)c(Br)c1)N1CCCCC1	-23%	12*	17	24%	-2%	-9%
O=C(NCCc1ccccc1)C1CCC(=O)N1C1CCCC1 (stereo not drawn)	-6%	6	28	13%	-7%	i
O=C1Cc2c([nH]c3ccc([N+](=O)[O-])cc23)-c2ccccc2N1	?	nt	nt	-15%	-7%[46.1 µM]	1.3µM*
O=C(O)C1CCN(C(=O)CCc2ccccc2)CC1	-9%	-2	11	-28%	?	-10%
SMILES	VACV Venus inh	Cycloheximide cs	Shiga toxin inh	MARV entry inh	LASV entry inh	Vaccinia mCherry
CCC(=O)NNc1ncnc2c1cnn2-c1ccc(C)c(Cl)c1	-5%	nt	nt	nt	?	-18%
Nc1nc(Nc2cccc(F)c2)nc2ccccc12	?	29*	105*	?	?	?
Cc1cc(-c2cccs2)n[nH]1	-26%	14	28	4%	2%	nt
Cc1ccc(CNC(=O)CCCc2c[nH]c3ccccc23)cc1	-11%	11	7	11%[46.1 µM]	-25%[46.1 µM]	?
Cc1ccccc1C(=O)Nc1ccnn1C1CCN(Cc2ccc(CO)o2)CC1	-15%[7.34 µM]	10	-13	nt	nt	i[7.34 µM]
Nc1nnnn1/N=C/C(Br)=C/c1ccccc1	?	68*	176*	5µM*	?	?
Cc1ccc(-n2c(=O)c3c4c(sc3n(CC(=O)C(C)(C)C)c2=O)CCCCC4)cc1C	-5%	nt	nt	2%[46.1 µM]	3%[46.1 µM]	-4%
Cc1ccc(S(=O)(=O)Oc2ccccc2/C=N/N=C(N)N)cc1	-15%	-5	-7	?	-16%	?
CN(Cc1cc2ccccc2[nH]c1=O)S(=O)(=O)c1ccccc1	-20%	19*	33	25%	?	-21%
COC(=O)c1sc(-c2ccccc2)cc1NC(=O)Nc1ccc(Cl)cc1	-13%	nt	nt	18%[46.1 µM]	?	-10%
O=C(O)c1ccc(N=Nc2c(O)[nH]c3ccccc23)cc1	23%	39*	56*	1.8µM*	5µM*	i
CCCC(c1nnnn1CS(=O)(=O)c1ccc(C)cc1)N1CCC(C(N)=O)CC1 (stereo not drawn)	-18%	-4	-11	2%[46.1 µM]	6%[46.1 µM]	i
CCOc1ccc2oc(C(=O)NC(C)(C)CC)c(C)c2c1	-3%	48*	67*	?	?	-12%
Cc1cccc(NC(=O)Cc2cccs2)n1	-6%	33*	69*	?	26%	-13%
O=C(NCc1ccccc1)c1ccc(OCC2CCCO2)cc1 (stereo not drawn)	-12%	21	33	0%	17%	-27%
CCC(=O)c1ccc(OCc2ccc(C#N)cc2)cc1	2%	28*	77	-5%[46.1 µM]	9%	-3%
O=c1oc2ccc(Br)cc2cc1S(=O)(=O)c1ccc(F)cc1	-9%	-7	-17	-6%	-19%	i
COc1cccc(-c2nnc3sc(-c4ccco4)nn23)c1	nt	39*	45	?	?	nt
O=C(NCc1ccccc1)NC(=O)c1ccc(Cl)cc1	-12%	nt	nt	?	-1%[46.1 µM]	i
COCCCn1c(SCC(=O)Nc2ccc(C(C)=O)cc2)nc2ccccc2c1=O	nt	45*	80*	16%	20%	nt
O=C(C1=C[C@H](c2ccc(Br)cc2)C[C@H](OCCCCO)O1)N1CCOCC1	-17%	12*	31	nt	nt	-11%
O=C(NC(=S)Nc1ccc(CN2CCOCC2)cc1)c1cc2ccccc2o1	nt	6	20	nt	nt	nt
O=C(NCCc1ccccc1)c1cnc2ccccn2c1=O	-9%	41*	57*	?	?	i
COc1ccc(C2/C=C\CN(CC(C)C)C(C)C(=O)N2Cc2ccc(F)cc2)cc1 (stereo not drawn)	nt	31*	142*	nt	nt	nt
CN1N=C2c3ccccc3CCCC2C1c1ccc(F)cc1 (stereo not drawn)	-8%	39*	76*	0%[46.1 µM]	?	-10%
CCOC(=O)C(C)Sc1nc(-c2ccccc2Cl)cc(-c2ccccc2)c1C#N (stereo not drawn)	2%	nt	nt	?	18%[46.1 µM]	0%
CC(=O)Nc1ccc(C(=O)N2CCCC(c3nc(SCc4ccccn4)ncc3C)C2)cc1 (stereo not drawn)	16%	nt	nt	nt	nt	3%
